Test results published in PubChem BioAssay (NCI).
Values joined by “and” are separate entries in the source; they are usually repeats but may differ in a detail not shown here. Identical values can stand only once. About 83,000 compounds went through this panel and 20% of them were active in at least one assay; those are over-represented in the sample as a whole.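 Testing used 96-well plates and a 48-hour single-concentration exposure. Example: -40 means 40% of the starting cells died.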 Active and inactive are the calls of the source.

These compounds were tested on COLO 205 colon (assay: NCI-60 one-dose screen, 48 h (100 = growth as untreated, 0 = no growth, -100 = all killed)). Details: 10 µM.
Method: Cells are grown in 96 well plates and exposed to the test compound for 48 hours. Compounds are tested at a single concentration, which is 10^-5 M for most compounds. The reported endpoint is percent growth (GI% or GIPRCNT), where numbers from 0 - 100% represent growth inhibition, and numbers from -100% - 0 represent cell death. For example, a value of 40 represents 60% growth inhibition. A value of 0 means no net growth occurred over the course of the experiment. A value of -40 indicates 40% of cells at the beginning of the experiment died by the end of the experiment. A value of -100 means all cells are dead at the end of the experiment.
NCI-60 Human Tumor Cell Lines Screen was performed using the standard one-dose NCI protocol, which is described in more detail at https://dtp.cancer.gov/discovery_development/nci-60/default.htm.
Compounds with GIPRCNT values below 10 were considered active. Activity score was based on GIPRCNT using the following formula: […]
Score is 0 for GIPRCNT values of 100 or above, 50 for GIPRCNT values of 0, and 100 for GIPRCNT values of -100.

| SMILES | growth |
| --- | --- |
| O=c1[nH]c2ccccc2n1C1CCN(CCCC(c2ccc(F)cc2)c2ccc(F)cc2)CC1 | -50.3% (active) and -70.3% (active) |
| CC[C@@H](C)[C@@H]1NC(=O)C(NC(=O)C(CC(C)C)N(C)C(=O)C2CCCN2C(=O)C(C)O)C(C)OC(=O)C(Cc2ccc(OC)cc2)N(C)C(=O)C2CCCN2C(=O)C(CC(C)C)NC(=O)C(C)C(=O)C(C(C)C)OC(=O)C[C@H]1O (stereo not given in full) | -69.5% (active) |
| Oc1ccccc1-c1ccccc1 | 110% (inactive) and 112% (inactive) |
| CC12OOC(c3ccccc31)c1c2ccc2ccccc12 (stereo not given) | -65.4% (active) |
| COc1ccccc1[As]=[As]c1ccccc1OC (stereo not given) | -93.1% (active) |
| Oc1c(Cl)cc(Cl)c2ccccc12.[Cu+2] | 102% (inactive) |
| Cc1cc(C(C)(C)c2ccc(O)c(C)c2)ccc1O | 100% (inactive) |
| COc1cc(/C=C/[N+](=O)[O-])cc(Br)c1OC | 17.5% (inactive) |
| O=C(CBr)Nc1ccc(Cl)cc1 | -3.53% (active) |
| [Cl][Sn]([c]1ccccc1)([c]1ccccc1)[c]1ccccc1 | -92.5% (active) |
| O=C1CCC(=O)N1SC(Cl)(Cl)Cl | 112% (inactive) |
| O=[N+]([O-])/C=C\c1ccc2c(c1)OCO2 | 89.8% (inactive) |
| Cc1cc([N+](=O)[O-])c2ccccc2[n+]1[O-] | -63.1% (active) and -95.1% (active) |
| COc1ccccc1/C=C/[N+](=O)[O-] | 79.3% (inactive) |
| COC(=O)C1C(O)C(C)C(O)C(C)/C=C\C=C(C)C(=O)Nc2c(C)c(OC(C)=O)c3c(c2O)C(=O)C(C)=C2OCOC(=C23)C(C)=CC(C)(O)C(O)C(C)C1O (stereo not given) | 94.7% (inactive) |
| CC(=O)Nc1c2sscc-2n(C)c1=O | -87.1% (active) |
| CC(C)(C)OOC(=O)/C=C\C(=O)OOC(C)(C)C | 110% (inactive) |
| CN(CCCl)c1ccc(/C=C/C2=[N+](C)c3ccccc3C2(C)C)cc1 | -7.09% (active) |
| COc1cc([N+](=O)[O-])c2ncccc2c1[N+](=O)[O-] | 86.1% (inactive) |
| Cn1c(O)c(N=O)c(=O)n(C)c1=O | 110% (inactive) and 111% (inactive) |

| SMILES | growth |
| --- | --- |
| COC12c3c(C)cc(O)c4c(=O)occ(c34)C(=O)C1C13COC(=O)c4c(O)cc(C)c(c41)C(=O)C2C3OC(C)=O (stereo not given) | 103% (inactive) |
| O=[N+]([O-])c1ccc(Br)c([N+](=O)[O-])c1 | 0.504% (active) |
| CC(C)C1(NC(=O)C2CC3c4cccc5[nH]cc(c45)CC3N(C)C2)OC2(O)C3CCCN3C(=O)C(Cc3ccccc3)N2C1=O (stereo not given) | 106% (inactive) |
| CS(=N)(=O)CCC(N)C(=O)O (stereo not given) | 122% (inactive) |
| COc1ccc(/C=C\[N+](=O)[O-])cc1OC | 76.5% (inactive) and 64.5% (inactive) |
| C/C(=C\c1ccc(Cl)c(Cl)c1)[N+](=O)[O-] | -57.9% (active) and 101% (inactive) |
| C/C1=C\[C@H](C)C[C@H](C)OC(=O)C[C@H](c2ccc(O)cc2)NC(=O)[C@@H](Cc2c(Br)[nH]c3ccccc23)N(C)C(=O)[C@H](C)NC(=O)[C@@H](C)C1 | 9.93% (active) |
| O=C1C(=O)c2ccccc2-c2ccccc21 | -63.5% (active) |
| NC(Cc1ccccc1)c1ccccc1 (stereo not given) | 103% (inactive) and 105% (inactive) |
| [Cl][Hg][c]1ccc(Cl)s1 | -81.2% (active) |
| O=[N+]([O-])c1cc[n+]([O-])c2ccccc12 | -74.9% (active) |
| O=C(CCl)Nc1ccc(Cl)cc1 | 52.3% (inactive) |
| COC12C(COC(N)=O)C3=C(C(=O)C(C)=C(N)C3=O)N1CC1C2N1C (stereo not given) | 46.2% (inactive) |
| COc1cc(/C=C(/C)[N+](=O)[O-])ccc1O | 60.8% (inactive) and 47.9% (inactive) |
| Cc1ccc(C(=O)C2C(c3ccccc3)N2C2CCCCC2)cc1 (stereo not given) | 126% (inactive) and 110% (inactive) |
| C[C@@H]1C[C@@H]([C@H](O)CC2CC(=O)NC(=O)C2)C(=O)[C@@H](C)C1 | -14.9% (active) |
| CC/C(=C/c1ccc(OC)cc1OC)[N+](=O)[O-] | -40.7% (active) |
| NC(=O)c1cc([N+](=O)[O-])c(Cl)c([N+](=O)[O-])c1Cl | -54.1% (active) |
| CC(=O)[O][Hg][c]1c(C)c(C)cc(C)c1C | -9.36% (active) |
| CC(C)c1cc([N+](=O)[O-])cc([N+](=O)[O-])c1O | 105% (inactive) |
